Assay [1] deals with T1, ETS1 (UniProt P14921).
T1 sequence: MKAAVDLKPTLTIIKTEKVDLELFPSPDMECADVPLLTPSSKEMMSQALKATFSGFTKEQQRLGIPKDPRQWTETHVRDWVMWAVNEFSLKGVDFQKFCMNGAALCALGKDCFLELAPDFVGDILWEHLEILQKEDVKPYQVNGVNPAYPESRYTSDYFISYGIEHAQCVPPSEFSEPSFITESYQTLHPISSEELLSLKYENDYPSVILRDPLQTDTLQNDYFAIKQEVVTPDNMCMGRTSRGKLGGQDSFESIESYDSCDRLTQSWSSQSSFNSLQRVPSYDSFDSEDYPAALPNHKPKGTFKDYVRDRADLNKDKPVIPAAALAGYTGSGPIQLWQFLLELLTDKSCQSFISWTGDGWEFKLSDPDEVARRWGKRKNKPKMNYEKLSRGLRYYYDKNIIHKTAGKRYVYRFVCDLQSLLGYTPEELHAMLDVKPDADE
The assay can be described thus: ETS1 binding intensity (PBM fluorescence), ETS1 alone (arbitrary fluorescence units); higher = stronger binding. The conditions noted are these: ETS1 concentration 1 nM; RUNX1 concentration 0 nM.

Assay [2] addresses RUNX1 (UniProt Q01196). Nature of the assay: RUNX1 binding intensity (PBM fluorescence), RUNX1 alone (arbitrary fluorescence units); higher = stronger binding. As to conditions: RUNX1 concentration 2 nM; ETS1 concentration 0 nM. As for the experimental part: (§1)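 Cooperative gcPBM on 36-bp genomic probes with neighbouring ETS1 and RUNX1 sites. Recombinant human RUNX1 (2 nM) was incubated alone or with ETS1 (25 nM) and detected with anti-RUNX1 antibody plus Alexa488 secondary. Values are medians over 4 replicate spots; the RUNX1+ETS1 data were normalised to the RUNX1-only data. The probes sit in constant array flanks that are not printed.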

For assay [3], the target named is T1, ETS1. Nature of the assay: ETS1 binding intensity (PBM fluorescence) in presence of RUNX1, normalised to ETS1-only experiment (arbitrary fluorescence units); higher = stronger binding. As to conditions: ETS1 concentration 1 nM; RUNX1 concentration 25 nM.
The target of assay [4] is RUNX1 (UniProt Q01196). The assay can be described thus: RUNX1 binding intensity (PBM fluorescence) in presence of ETS1, normalised to RUNX1-only experiment (arbitrary fluorescence units); higher = stronger binding. As to conditions: RUNX1 concentration 2 nM; ETS1 concentration 25 nM. As for the experimental part:
as §1

We go through 14 sequences from the supplement of paper PMC10681739.
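For RUNX1 binding intensity (PBM fluorescence) in presence of ETS1, normalised to RUNX1-only experiment in this document: Full-length recombinant human ETS1 or RUNX1 bound to double-stranded 36-bp genomic probes on microarrays, detected by protein-specific primary antibody and Alexa488 secondary, spot fluorescence as median of four replicate spots.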
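For RUNX1 binding intensity (PBM fluorescence), RUNX1 alone in this document: Full-length recombinant human RUNX1 bound to double-stranded 36-bp genomic probes on a high-density microarray, scored as Alexa488 fluorescence per spot via anti-RUNX1 antibody, median of four replicate spots.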

Chain of RUNX1 (Q01196 whole entry): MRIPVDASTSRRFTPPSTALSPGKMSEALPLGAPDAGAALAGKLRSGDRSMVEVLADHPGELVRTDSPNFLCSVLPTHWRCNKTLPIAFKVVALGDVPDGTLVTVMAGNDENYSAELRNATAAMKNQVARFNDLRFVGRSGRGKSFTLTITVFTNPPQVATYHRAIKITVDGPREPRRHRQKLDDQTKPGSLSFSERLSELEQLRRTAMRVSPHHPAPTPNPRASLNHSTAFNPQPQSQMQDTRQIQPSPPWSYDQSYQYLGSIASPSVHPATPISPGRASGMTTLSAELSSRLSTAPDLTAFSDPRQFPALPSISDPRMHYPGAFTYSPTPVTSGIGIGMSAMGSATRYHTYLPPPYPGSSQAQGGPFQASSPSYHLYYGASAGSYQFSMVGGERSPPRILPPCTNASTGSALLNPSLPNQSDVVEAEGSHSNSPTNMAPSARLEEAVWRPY

For CTACGACTTCCGTGATGCCTTGCGGTTGCTGTAGCC, the ETS1 binding intensity with ETS1 [1] came out at 524; in the assay with ETS1 [3], 1380. The RUNX1 binding intensity turned out to be 2700 with RUNX1 [2] and 8450 with RUNX1 [4].
For GTGGTCGGGAGGGGAAGTGAGGCGGTTACCTCGGCG the same measures were 684, 689, 790 and 925.
For GTTTAACAGGAAACCCTGCAGACCACAGGTTCTGTC the same measures were 1220, 3630, 807 and 1680.
For GCCCAGGAAGTGGGTACAAAATGAGCCACAAGACCT the same measures were 616, 839, 768 and 1610.
In the case of GCCCACTTCCTGCCGTAAGAGAAAACCACTAACACA, the ETS1 binding intensity in the assay with ETS1 [1] came to 890; in the assay with ETS1 [3] it was 2190. Further, the RUNX1 binding intensity in the assay with RUNX1 [2] was found to be 1970; with RUNX1 [4], 4760.
With GTTCCTTTGAAAGCAGGATGTGGTTTGCCCCAGCTT, the ETS1 binding intensity was found to be 5390 with ETS1 [1] and 29200 with ETS1 [3]. Also, the RUNX1 binding intensity with RUNX1 [2] was determined as 881; with RUNX1 [4], 3730.
Consider CACTGATTAAGAGGAAGTGTGTGTGGTTATTACCGT, for which the values for the ETS1 binding intensity with ETS1 [1] and in the assay with ETS1 [3] were 1980 and 8330, respectively. Moreover, the figures for the RUNX1 binding intensity in the assay with RUNX1 [2] and with RUNX1 [4] were 804 and 1170, respectively.
The corresponding values for TGCAAGAGGAAGCTGGGGTTTGTGGTTCATGTTTTG are 528, 1000, 874 and 1390.
The corresponding values for TTACTGCCGGAACTTGGGACCTTTGTAACCACGTCT are 524, 586, 768 and 875.
Take AACAACTGACCGGACAGAACACAGCCACAAAACACG: the results for the ETS1 binding intensity in the assay with ETS1 [1] and in the assay with ETS1 [3] were 606 and 544, respectively. Also, the RUNX1 binding intensity in the assay with RUNX1 [2] was 936; with RUNX1 [4], 928.
The corresponding values for CTTCACTATGCATCCTGTACTGCAACCACACCAAAC are 587, 793, 1350 and 1910.
The corresponding values for GCCTCCTCAGGAAATTGCCCAAAATAGCCACATGTC are 735, 667, 1090 and 1240.
For CACCCAGTTTGAACTTCCTGGCGGTTTTGTTTACAC the same measures were 673, 853, 972 and 1730.
As to TGCGAGCACCCGGAAGCCGCTTGCGGGCTCCCGGAG, the ETS1 binding intensity in the assay with ETS1 [1] came out at 2840; with ETS1 [3], 5620. Also, the results for the RUNX1 binding intensity in the assay with RUNX1 [2] and with RUNX1 [4] were 701 and 999, respectively.
